FMDV antiviral – antivirals against foot and mouth disease virus | FMDV antiviral cell-based qHTS | Potency, µM (series often up to 57.9 µM), for the others: at the top dose activity change, negative = inhibition, usual class: inhibitors | hit rate 1.2% among 410,000 | AID 1159524; calls by dose curve; tested in HEK293T cells; also: read-out not given here; potency is read from the fitted curve at half-maximal effect; % is scaled to controls: 0 for no effect and ±100 for the full control effect; nearly all actives have a fitted effect of over 45% in size
CHX counter – counter-screen for Shiga toxin inhibitors: cycloheximide protein synthesis inhibition | max response, % | cell reporter, cycloheximide protein synthesis inhibition counterscreen | hit rate 12% among 300,000; in the data active = max response mostly above about 13%, no sharp cut-off; inactive = mostly below about 14%; also: read at 38.3 µM for the half of the compounds with a filed dose; 0% is about no effect
Shiga toxin inh – inhibitors of Shiga toxin in Vero cells | Vero cells, Shiga toxin protein synthesis inhibition reporter | inhibition, % at 38.7 µM | hit rate 9.2% among 290,000; in the data active = inhibition mostly above about 28%, no sharp cut-off; inactive = mostly below about 43%; also: 0% is about no effect
Sm TGR inh – S. mansoni TGR enzyme inhibition; Q962Y6; purified TGR, DTNB reduction, TNB absorbance 405 nm; Potency, µM (titrated, usually from 114 µM), for the others: top-dose activity change, negative = inhibition, most hits filed as inhibitors; AID 485364; hit rate 3% among 360,000; active = well fitted inhibition curve with a large enough effect; inconclusive = small, poorly fitted or top-dose-only effect; inactive = no such curve, though single readings can be large or run the other way; also: potency is read from the fitted curve at half-maximal effect; % is scaled to controls: 0 for no effect and ±100 for the full control effect; nearly all actives have a fitted effect of over 60% in size
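TGR 20 nM + NADPH 100 uM (dispensed conc.), cpd preinc 15 min RT; start with NADPH (500 uM addition) then DTNB (15 mM addition). Kinetic TNB absorbance, 405 nm filter. Four-parameter Hill fit across titration.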
Active calls of the source: *; ? = inconclusive; . = no result shown; + = active, no number. Compounds with a hit are over-represented: about 12% of the library has one in this group of screens.

SMILES | FMDV antiviral | CHX counter | Shiga toxin inh | Sm TGR inh
Cc1ccc(Cn2c(=O)n(-c3cc(C)cc(C)c3)c(=O)c3oc4ccccc4c32)cc1 | -23% | . | . | 0%
Cn1cccc1/C=N/N1CCN(c2ccccn2)CC1 | 0% | 38* | 61* | ?
CCN1CCN(Cc2nc3ccc([N+](=O)[O-])cc3c(=O)n2-c2ccc(OC)cc2OC)CC1 | 1% | -1 | -7 | ?
O=C(OCc1ccccc1Cl)c1ccc(-c2nnn(Cc3ccccc3Cl)n2)cc1 | -6% | . | . | 0%
O=C(Oc1ccccc1OC(=O)N1CCOCC1)N1CCOCC1 | 15% | -3 | 7 | -2%
CN(C)c1ccc(CNc2nc3ccccc3s2)cc1 | . | 34* | 68* | 5%
Cc1cc(NCCCN2CCOCC2)n2ncc(-c3ccccc3)c2n1 | -1% | 56* | 78* | 1%
CCOC(=O)c1c(NC(=O)CCCOc2ccc(Cl)cc2)sc2c1CCC2 | 14% | . | . | 7%
O=C(/C=C/c1ccc(Cl)cc1)NC(=S)Nc1ccccc1C(=O)O | -1% | 1 | 17 | ?
COC(=O)c1ccc(CNC(=O)c2nc(Cn3nc(C)c(Br)c3C)no2)cc1 | -2% | . | . | 9%
COc1cc(Cl)c(C)cc1NC(=O)CC1Oc2ccccc2NC1=O (stereo not given) | -18% | . | . | 9%
COc1ccccc1OCc1nc(-c2cccc(C)c2)no1 | 42% | . | . | 5%
Cc1ccc2c(=O)cc(C(=O)Nc3c(C(=O)c4ccc(F)cc4)oc4ccccc34)oc2c1C | -16% | . | . | 12%
N/C(=N\OC(=O)Cc1ccc(-c2ccccc2)cc1)c1ccccn1 | -4% | 36* | 72* | 0%
CC(=O)c1ccc(NC(=S)NCc2ccco2)cc1 | 43% | 36* | 58* | .
CN(C)S(=O)(=O)c1ccc(C(=O)NCC(c2cccs2)N2CCOCC2)cc1 (stereo not given) | -6% | . | . | 56µM*
Cc1ccc(-c2nn(-c3ccccc3)cc2/C=C/C(=O)O)o1 | 25% | 14* | 33 | 32µM*
O=C(Cc1cccs1)NCc1cc(Cl)cc(Cl)c1 | 11% | 44* | 52* | 1%
Cc1ccc(CNC(=O)c2cnc(N3CCCCC3)c3ccccc23)cc1 | -24% | . | . | 3%
Cc1cc(NC(=O)CN2CCCC(C)C2)no1 (stereo not given) | -9% | 13* | 49* | 4%
CC1(C(=O)Nc2cccc(C#N)c2)CCN1C(=O)Cc1ccc(-c2ccccc2)cc1 (stereo not given) | 25µM* | . | . | .
Cc1cc(/C=C2\SC(=S)NC2=O)c(C)n1-c1ccccc1 | 5% | 44* | 58* | -26%
O=C(OCC(=O)N1CCOCC1)c1ccccc1Cc1ccccc1 | 54% | 39* | 60* | -6%
CCN(Cc1ccccc1)C(=O)Cn1c(=O)n(-c2ccccc2)c(=O)c2c1c1cc(C)ccc1n2C | ? | . | . | -3%
COc1ccc2cc(C(c3nnnn3CCc3ccccc3)N3CCC(O)CC3)c(=O)[nH]c2c1 (stereo not given) | 9% | -6 | -13 | -26%
SMILES | FMDV antiviral | CHX counter | Shiga toxin inh | Sm TGR inh
O=C(COc1ccc(Cl)cc1)Nc1ccccc1C(=O)OCc1cc(=O)n2ccsc2n1 | -13% | . | . | -4%
COc1ccc(C2C(CC(=O)O)=C(O)C(=O)N2c2ccccc2)cc1 (stereo not given) | 42% | 28* | 38* | ?
O=C(CSc1ccc(Cl)cc1)NC(=O)NCc1ccco1 | -15% | -1 | 19 | -23%
O=C(CSc1nnc(-c2ccccn2)n1Cc1ccco1)c1ccccc1 | 8% | -2 | 9 | ?
CC(c1cccs1)N(C)Cc1nc(CCc2ccccc2)no1 (stereo not given) | 5% | 17 | 37* | 7%
C=CCOC(=O)C1=C(C)OC(N)=C(C#N)C1c1ccoc1 (stereo not given) | -20% | 0 | 1 | 20µM*
O=C(CCc1ccccc1)NCCC1=CCCCC1 | 35% | 40* | 99* | 1%
CCOC(=O)N1CCN(C(=O)CCCn2nc(C)c3sc4ccccc4c3c2=O)CC1 | ? | 13 | 68* | 11%
O=C(O)c1ccccc1OCc1nc2ccccc2s1 | 0% | 65* | 110* | 9%
Cn1c(=O)c2c(-c3ccccc3)n3c(c2n(C)c1=O)C(c1ccc([N+](=O)[O-])cc1)Nc1ccccc1-3 (stereo not given) | -29% | . | . | -9%
CC(=O)c1ccc(N2CCN(C(=O)CCCCn3c(=O)[nH]c4ccccc4c3=O)CC2)cc1 | ? | . | . | 6%
O=C(O)C1C2C=CC(O2)C1C(=O)Nc1cccc(C(F)(F)F)c1 (stereo not given) | 0% | -1 | -6 | 100µM*
COc1ccc2cc3cc(C(=O)NCCC(C)C)oc3nc2c1 | 7% | -1 | 51 | 3%
CC(=O)Nc1ccc(-c2csc(NC(=O)c3ccc(C)o3)n2)cc1 | 0% | -3 | 11 | -62%
COc1cccc(CN2CCN(S(=O)(=O)c3ccc(Cl)s3)CC2)c1 | -12% | 13* | 32 | 2%
Cc1cc(C)cc(NC(=O)c2cn3c4c(ccc(Cl)c4c2=O)OC(C)C3)c1 (stereo not given) | 3% | . | . | -1%
COc1ccc2c(c1OC)C(=O)N(c1ccc(F)cc1)C2 | 6% | 36* | 65* | 4%
CCOc1ccc(S(=O)(=O)Nc2cccc(OC)c2)c2cccnc12 | 69% | . | . | -1%
O=C(NC(=S)Nc1cccc([N+](=O)[O-])c1)C1CCCC1 | 4% | 34* | 52* | -18%
CCC(CC)C(=O)NCCCCc1ccccc1 | -17% | -3 | 6 | -1%
CCOC(=O)c1[nH]c(C)c(CCC(=O)Nc2ccc(C(C)=O)cc2)c1C | -6% | . | . | 2%
CCOc1nc(NCc2ccco2)nc(Nc2ccccc2F)n1 | 46% | 27* | + | -19%
Cc1cccc2cc(-c3nc(-c4cccs4)no3)c(=O)oc12 | ? | . | . | 1%
Nc1nc(-c2ccccc2)nn1S(=O)(=O)c1ccccc1 | -12% | 8 | 8 | .
CCN(C(=O)CN1C(=O)COc2ccc(S(=O)(=O)N3CCOCC3)cc21)c1cccc(C)c1 | 2% | . | . | 7%
SMILES | FMDV antiviral | CHX counter | Shiga toxin inh | Sm TGR inh
CCOc1ccc(CCNC(=O)Cn2nnc(-c3ccc(C(F)(F)F)cc3)n2)cc1OCC | -12% | . | . | 9%
CCC(=O)N1CCc2cc(S(=O)(=O)NCCC(=O)NCc3ccc(OC)cc3)ccc21 | -5% | . | . | 0%
COc1cc(C2=NOC(C(=O)Nc3ccc4c(c3)OCO4)C2)cc(OC)c1OC (stereo not given) | 28% | 18* | 25 | -10%
O=c1nc(Nc2ccc(OCc3ccccc3)cc2)sc2ncccc12 | -17% | -4 | 29 | 4%
COc1ccc(C(=O)Nc2ccc(C)cn2)c(OC)c1 | 1.8µM* | -3 | -7 | 5%
O=C1c2ccccc2C(=O)C1c1ccc2ccccc2n1 | ? | 34* | 78* | -4%
CNc1sc(C(=O)c2ccc(F)cc2)c(N)c1-c1nc2ccccc2s1 | 39% | 29* | 38 | 40µM*
CN(C)c1ccc(-c2nc3cnccn3c2Nc2cccc(C(F)(F)F)c2)cc1 | -19% | . | . | -10%
Cc1ccc(/C=C2\C(=O)NC(=S)N(c3ccccc3F)C2=O)s1 | ? | 4 | 8 | 7.9µM*
O=C(Nc1cc(Cl)ccc1N1CCOCC1)c1cc2ccccc2o1 | ? | -2 | -6 | 12%
COc1ccc(N(C(C)C(=O)N2CCC(Cc3ccccc3)CC2)S(C)(=O)=O)cc1 (stereo not given) | 11µM* | 9 | 20 | .
